For two sequences, binding signal results are on record in publication PMC7862700, “An all-to-all approach to the identification of sequence-specific readers for epigenetic DNA modifications on cytosine”.

Common to all, as to test: DAPPL (digital affinity profiling via proximity ligation, sequencing); 10 mM Tris-HCl pH 7.5, 50 mM NaCl, 1 mM DTT, 4% glycerol, room temperature, 30 min; GST-TFs on glutathione beads, 16-mer random dsDNA library, 0.1% formaldehyde crosslink after washing; high values mean tight binding
Common to all, as to conditions: protein: recombinant; tags: N-terminal GST; dsDNA, one strand shown

One assay deals with T1, FLI1 (Homo sapiens, UniProt Q01543 1-452).
T1 sequence: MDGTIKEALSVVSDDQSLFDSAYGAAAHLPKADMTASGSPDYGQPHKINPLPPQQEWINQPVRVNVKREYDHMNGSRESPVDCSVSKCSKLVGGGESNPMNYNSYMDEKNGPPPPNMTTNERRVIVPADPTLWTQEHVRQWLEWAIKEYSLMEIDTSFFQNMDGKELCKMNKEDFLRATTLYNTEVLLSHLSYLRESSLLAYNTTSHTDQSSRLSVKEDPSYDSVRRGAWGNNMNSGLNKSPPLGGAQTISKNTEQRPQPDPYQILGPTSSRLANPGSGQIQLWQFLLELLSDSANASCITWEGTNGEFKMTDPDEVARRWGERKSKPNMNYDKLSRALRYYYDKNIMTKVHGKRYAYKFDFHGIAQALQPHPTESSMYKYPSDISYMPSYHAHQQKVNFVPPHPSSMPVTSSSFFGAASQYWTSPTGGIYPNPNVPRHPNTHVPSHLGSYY
Put shortly:
(§1)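 Binding signal is defined as a hexamer's read frequency for one factor over its frequency for the tag-only sample. To obtain reads, GST-fused human transcription factors were expressed in yeast, captured on glutathione beads, barcoded with DNA and pooled with that sample. Pools met 200 nmole of a 16-mer random double-stranded DNA library in Tris/NaCl/DTT/glycerol buffer for 30 min at room temperature before washing, 0.1% formaldehyde crosslinking, proximity ligation (BsaI/T4 ligase, 1 h, 37 °C), PCR and Illumina NextSeq500 sequencing.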

In another assay the target is T2, ELK1 (Homo sapiens, UniProt P19419 1-428).
T2 sequence: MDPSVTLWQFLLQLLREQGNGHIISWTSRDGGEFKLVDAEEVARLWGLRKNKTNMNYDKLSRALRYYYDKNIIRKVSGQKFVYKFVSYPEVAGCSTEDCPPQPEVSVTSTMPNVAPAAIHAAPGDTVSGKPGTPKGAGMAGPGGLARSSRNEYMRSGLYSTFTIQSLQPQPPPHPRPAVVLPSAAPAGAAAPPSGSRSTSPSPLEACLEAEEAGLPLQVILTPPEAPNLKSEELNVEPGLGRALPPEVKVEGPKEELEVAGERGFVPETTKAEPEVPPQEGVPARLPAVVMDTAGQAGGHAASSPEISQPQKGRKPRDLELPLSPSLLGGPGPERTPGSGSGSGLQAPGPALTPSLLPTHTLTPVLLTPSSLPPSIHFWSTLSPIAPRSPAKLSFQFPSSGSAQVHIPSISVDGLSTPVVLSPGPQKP
An outline of the steps: as §1

The target in the next assay is T3, GABPA (Homo sapiens, UniProt Q06546 1-454).
T3 sequence: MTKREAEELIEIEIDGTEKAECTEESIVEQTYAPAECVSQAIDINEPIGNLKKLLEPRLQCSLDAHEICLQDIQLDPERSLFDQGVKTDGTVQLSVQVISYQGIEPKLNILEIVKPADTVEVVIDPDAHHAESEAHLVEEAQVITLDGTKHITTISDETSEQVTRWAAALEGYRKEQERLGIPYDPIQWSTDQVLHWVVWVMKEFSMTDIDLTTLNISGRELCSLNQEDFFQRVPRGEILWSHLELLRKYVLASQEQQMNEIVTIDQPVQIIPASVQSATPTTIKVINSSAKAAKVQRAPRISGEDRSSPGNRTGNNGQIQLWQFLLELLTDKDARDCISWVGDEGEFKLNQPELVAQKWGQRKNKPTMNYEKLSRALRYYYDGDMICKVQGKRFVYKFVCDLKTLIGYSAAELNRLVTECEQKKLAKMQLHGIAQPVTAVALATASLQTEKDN
An outline of the steps: as §1

A further assay concerns the target T4, ERG (Homo sapiens, UniProt P11308 1-479).
T4 sequence: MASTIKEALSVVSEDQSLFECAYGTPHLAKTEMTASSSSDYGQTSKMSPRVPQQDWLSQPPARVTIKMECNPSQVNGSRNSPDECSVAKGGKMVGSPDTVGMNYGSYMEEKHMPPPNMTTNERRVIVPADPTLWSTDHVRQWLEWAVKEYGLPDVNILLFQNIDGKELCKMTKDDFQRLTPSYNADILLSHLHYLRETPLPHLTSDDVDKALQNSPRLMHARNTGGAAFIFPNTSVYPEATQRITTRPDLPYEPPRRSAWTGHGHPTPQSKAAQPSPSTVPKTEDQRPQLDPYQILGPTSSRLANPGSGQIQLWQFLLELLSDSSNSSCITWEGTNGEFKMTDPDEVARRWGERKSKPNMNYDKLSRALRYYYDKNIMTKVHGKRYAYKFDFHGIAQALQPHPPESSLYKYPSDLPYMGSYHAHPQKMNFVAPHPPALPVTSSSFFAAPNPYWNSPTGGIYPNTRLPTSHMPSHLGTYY
An outline of the steps:
as §1

The next assay concerns the target ELF1 (Homo sapiens, UniProt P32519 1-619). Put shortly:
as §1

Another assay addresses T5, EHF (Homo sapiens, UniProt Q9NZC4 1-300).
T5 sequence: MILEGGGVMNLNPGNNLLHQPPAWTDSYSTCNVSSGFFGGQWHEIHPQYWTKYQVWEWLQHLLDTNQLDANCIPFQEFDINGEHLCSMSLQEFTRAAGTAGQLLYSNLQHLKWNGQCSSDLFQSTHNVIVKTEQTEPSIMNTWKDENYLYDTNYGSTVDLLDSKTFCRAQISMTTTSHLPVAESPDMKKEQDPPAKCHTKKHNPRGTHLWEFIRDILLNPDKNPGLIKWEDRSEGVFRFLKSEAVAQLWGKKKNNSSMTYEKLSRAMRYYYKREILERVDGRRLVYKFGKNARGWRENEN
An outline of the steps:
as §1

For another assay, the target named is SPI1 (Homo sapiens, UniProt P17947 1-270). An outline of the steps: as §1
A further assay concerns the target SPIB (Homo sapiens, UniProt Q01892 1-262). Put shortly:
as §1

Another assay addresses T6, ELK3 (Homo sapiens, UniProt P41970 1-407).
T6 sequence: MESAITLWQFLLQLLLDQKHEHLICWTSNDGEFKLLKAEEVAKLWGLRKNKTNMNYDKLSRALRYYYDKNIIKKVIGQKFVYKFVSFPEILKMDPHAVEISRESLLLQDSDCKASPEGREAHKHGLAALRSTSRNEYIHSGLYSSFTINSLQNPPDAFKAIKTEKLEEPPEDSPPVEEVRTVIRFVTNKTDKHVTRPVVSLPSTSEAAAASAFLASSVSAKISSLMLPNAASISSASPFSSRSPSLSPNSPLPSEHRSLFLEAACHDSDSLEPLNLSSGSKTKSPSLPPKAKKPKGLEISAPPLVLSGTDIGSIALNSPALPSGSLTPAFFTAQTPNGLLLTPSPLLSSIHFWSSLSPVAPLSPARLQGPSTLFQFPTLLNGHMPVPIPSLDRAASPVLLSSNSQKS
Put shortly:
as §1

The target in another assay is T7, FEV (Homo sapiens, UniProt Q99581 1-238).
T7 sequence: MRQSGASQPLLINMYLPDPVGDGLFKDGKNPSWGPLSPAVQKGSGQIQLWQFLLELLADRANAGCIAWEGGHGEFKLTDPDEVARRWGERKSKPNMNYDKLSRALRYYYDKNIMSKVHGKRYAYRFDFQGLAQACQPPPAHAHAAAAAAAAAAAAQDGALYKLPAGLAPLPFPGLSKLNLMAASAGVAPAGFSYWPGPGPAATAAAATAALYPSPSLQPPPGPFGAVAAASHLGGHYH
Put shortly:
as §1

Another assay addresses ETV5 (Homo sapiens, UniProt P41161 1-510). Put shortly:
as §1

The next assay concerns the target T8, SPIC (Homo sapiens, UniProt Q8N5J4 1-248).
T8 sequence: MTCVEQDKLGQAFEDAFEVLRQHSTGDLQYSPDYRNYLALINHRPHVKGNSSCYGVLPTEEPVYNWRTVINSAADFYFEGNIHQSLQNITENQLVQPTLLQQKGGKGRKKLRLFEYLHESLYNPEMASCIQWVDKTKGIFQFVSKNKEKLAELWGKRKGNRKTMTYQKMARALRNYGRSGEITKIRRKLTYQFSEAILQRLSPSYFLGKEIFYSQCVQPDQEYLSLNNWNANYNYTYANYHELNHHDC
An outline of the steps:
as §1

The target of the next assay is ELF4 (Homo sapiens, UniProt Q99607 1-663). Put shortly: as §1
For the next assay, the target named is T9, ELK4 (Homo sapiens, UniProt P28324-2 1-405).
T9 sequence: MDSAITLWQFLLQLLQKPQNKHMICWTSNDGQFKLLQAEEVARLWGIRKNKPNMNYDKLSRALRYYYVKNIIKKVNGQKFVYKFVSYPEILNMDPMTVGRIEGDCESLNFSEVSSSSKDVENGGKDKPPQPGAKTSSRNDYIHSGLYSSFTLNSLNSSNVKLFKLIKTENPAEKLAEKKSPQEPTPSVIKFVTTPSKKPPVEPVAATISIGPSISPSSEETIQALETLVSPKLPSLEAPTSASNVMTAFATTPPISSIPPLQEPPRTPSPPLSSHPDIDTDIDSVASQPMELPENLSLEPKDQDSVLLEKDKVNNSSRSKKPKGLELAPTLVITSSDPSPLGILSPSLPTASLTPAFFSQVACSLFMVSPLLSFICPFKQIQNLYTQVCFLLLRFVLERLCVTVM
An outline of the steps:
as §1

The target in the next assay is T10, ETV2 (Homo sapiens, UniProt O00321 1-342).
T10 sequence: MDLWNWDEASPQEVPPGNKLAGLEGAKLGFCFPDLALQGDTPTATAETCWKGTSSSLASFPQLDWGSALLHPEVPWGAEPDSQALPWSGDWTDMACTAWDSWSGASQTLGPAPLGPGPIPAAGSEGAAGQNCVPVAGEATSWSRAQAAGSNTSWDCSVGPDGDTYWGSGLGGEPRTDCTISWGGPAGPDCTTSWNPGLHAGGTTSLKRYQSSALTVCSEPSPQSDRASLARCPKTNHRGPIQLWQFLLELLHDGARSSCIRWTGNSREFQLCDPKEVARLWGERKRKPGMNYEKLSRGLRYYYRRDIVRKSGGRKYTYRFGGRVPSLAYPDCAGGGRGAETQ
An outline of the steps:
as §1

Another assay deals with T11, ELF3 (Homo sapiens, UniProt P78545 1-371).
T11 sequence: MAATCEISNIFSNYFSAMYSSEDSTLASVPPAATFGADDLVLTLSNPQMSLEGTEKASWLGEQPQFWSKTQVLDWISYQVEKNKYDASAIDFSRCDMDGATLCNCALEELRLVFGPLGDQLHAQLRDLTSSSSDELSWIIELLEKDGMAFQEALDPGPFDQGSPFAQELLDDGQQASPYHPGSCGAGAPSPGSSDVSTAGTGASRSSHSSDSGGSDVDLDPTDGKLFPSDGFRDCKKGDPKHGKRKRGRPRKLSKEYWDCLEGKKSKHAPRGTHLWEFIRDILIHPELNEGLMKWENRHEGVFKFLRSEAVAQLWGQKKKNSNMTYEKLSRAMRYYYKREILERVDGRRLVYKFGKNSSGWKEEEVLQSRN
An outline of the steps:
as §1

For another assay, the target named is ETV1 (Homo sapiens, UniProt P50549 1-477). An outline of the steps:
as §1

Sequence of ELF4 (Q99607 whole entry): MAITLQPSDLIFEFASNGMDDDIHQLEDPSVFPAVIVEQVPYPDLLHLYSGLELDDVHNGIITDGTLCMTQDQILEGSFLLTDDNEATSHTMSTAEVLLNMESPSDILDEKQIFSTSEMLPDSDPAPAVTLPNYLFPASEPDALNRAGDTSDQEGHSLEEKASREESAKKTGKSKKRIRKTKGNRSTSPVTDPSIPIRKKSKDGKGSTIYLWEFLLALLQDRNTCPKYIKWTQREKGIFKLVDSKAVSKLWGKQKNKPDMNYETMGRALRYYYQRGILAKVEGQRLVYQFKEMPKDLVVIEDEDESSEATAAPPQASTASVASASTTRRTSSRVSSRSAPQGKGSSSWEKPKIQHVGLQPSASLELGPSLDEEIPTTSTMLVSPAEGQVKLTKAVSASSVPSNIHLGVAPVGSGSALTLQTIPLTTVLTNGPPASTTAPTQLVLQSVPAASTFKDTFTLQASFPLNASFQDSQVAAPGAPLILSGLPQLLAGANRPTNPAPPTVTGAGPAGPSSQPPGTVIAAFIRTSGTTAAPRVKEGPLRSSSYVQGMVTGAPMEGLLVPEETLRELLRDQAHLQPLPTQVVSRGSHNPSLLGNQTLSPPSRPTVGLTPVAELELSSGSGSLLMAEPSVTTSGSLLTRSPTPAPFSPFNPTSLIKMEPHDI
Sequence of SPIB (Q01892 whole entry): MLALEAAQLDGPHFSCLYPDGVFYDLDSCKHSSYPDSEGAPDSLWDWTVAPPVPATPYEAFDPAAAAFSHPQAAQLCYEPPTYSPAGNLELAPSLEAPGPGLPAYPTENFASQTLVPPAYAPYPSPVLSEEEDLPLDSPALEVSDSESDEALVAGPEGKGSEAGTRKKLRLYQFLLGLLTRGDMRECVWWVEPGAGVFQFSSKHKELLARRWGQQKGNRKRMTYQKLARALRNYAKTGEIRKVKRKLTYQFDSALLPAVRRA
Sequence of ETV1 (P50549 whole entry): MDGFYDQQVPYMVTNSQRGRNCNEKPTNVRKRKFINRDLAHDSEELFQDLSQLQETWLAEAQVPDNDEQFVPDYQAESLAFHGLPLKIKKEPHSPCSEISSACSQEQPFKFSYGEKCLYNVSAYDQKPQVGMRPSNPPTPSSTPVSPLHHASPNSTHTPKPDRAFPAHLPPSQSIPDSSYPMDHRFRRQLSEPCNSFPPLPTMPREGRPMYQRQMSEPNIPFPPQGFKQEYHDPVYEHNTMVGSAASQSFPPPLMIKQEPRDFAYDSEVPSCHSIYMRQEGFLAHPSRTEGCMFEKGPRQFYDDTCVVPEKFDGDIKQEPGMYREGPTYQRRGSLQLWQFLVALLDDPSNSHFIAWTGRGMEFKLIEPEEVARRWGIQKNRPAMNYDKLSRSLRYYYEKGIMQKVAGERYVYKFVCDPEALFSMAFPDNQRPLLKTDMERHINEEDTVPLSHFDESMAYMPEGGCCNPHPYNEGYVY
Sequence of ETV5 (P41161 whole entry): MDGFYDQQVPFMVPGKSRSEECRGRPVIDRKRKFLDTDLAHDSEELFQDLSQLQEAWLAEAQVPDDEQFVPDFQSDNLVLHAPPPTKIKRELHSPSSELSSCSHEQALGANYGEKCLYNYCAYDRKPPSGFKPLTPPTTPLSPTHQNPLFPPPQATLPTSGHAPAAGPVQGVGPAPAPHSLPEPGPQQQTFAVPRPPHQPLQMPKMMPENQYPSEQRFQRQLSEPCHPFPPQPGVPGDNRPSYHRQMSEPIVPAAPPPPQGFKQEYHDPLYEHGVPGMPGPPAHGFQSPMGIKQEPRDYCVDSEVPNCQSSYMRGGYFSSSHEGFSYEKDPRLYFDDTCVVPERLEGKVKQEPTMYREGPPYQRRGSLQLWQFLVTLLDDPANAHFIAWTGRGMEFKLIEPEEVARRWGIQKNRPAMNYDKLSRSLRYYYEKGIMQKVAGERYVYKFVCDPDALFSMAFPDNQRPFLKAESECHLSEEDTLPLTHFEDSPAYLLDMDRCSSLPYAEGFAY
Sequence of ELF1 (P32519 whole entry): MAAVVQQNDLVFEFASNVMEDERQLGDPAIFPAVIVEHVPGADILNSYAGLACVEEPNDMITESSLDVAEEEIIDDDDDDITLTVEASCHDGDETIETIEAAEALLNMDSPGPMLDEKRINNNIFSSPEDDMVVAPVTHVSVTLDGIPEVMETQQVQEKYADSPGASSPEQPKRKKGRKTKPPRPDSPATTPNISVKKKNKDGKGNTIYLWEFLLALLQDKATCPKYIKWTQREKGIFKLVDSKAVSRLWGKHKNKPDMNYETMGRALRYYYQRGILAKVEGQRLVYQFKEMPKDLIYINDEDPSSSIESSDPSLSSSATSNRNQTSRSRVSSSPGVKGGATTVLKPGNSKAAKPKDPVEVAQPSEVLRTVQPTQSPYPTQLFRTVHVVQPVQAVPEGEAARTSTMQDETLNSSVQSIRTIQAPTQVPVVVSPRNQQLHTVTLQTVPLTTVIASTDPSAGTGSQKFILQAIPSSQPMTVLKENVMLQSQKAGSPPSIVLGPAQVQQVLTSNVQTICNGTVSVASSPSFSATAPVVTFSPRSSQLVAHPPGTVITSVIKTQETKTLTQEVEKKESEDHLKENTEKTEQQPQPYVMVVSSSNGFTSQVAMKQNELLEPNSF

Regarding TGTCAT, the binding signal with FLI1 is 1.24 fold enrichment (6-mer frequency, TF over GST control); with ELK1, 1.08 fold enrichment (6-mer frequency, TF over GST control); with GABPA it was 1.18 fold enrichment (6-mer frequency, TF over GST control); with ERG, 1.11 fold enrichment (6-mer frequency, TF over GST control); with ELF1 it was 1.15 fold enrichment (6-mer frequency, TF over GST control); in the assay with EHF, 1.17 fold enrichment (6-mer frequency, TF over GST control). Moreover, the binding signal in the assay with SPI1 is 1.09 fold enrichment (6-mer frequency, TF over GST control); in the assay with SPIB, 1.2 fold enrichment (6-mer frequency, TF over GST control); with ELK3, 1.04 fold enrichment (6-mer frequency, TF over GST control); with FEV, 1.1 fold enrichment (6-mer frequency, TF over GST control); with ETV5 it was 1.18 fold enrichment (6-mer frequency, TF over GST control); with SPIC it was 1.16 fold enrichment (6-mer frequency, TF over GST control). The binding signal with ELF4 is 1.13 fold enrichment (6-mer frequency, TF over GST control); with ELK4, 1.08 fold enrichment (6-mer frequency, TF over GST control); with ETV2, 1.11 fold enrichment (6-mer frequency, TF over GST control); with ELF3, 1.06 fold enrichment (6-mer frequency, TF over GST control); in the assay with ETV1 it was 1.18 fold enrichment (6-mer frequency, TF over GST control).
Turning to CATAAC, the binding signal in the assay with FLI1 is 1.09 fold enrichment (6-mer frequency, TF over GST control); with ELK1, 1.2 fold enrichment (6-mer frequency, TF over GST control); with GABPA, 1.15 fold enrichment (6-mer frequency, TF over GST control); in the assay with ERG, 1.1 fold enrichment (6-mer frequency, TF over GST control); in the assay with ELF1, 1.22 fold enrichment (6-mer frequency, TF over GST control); with EHF, 1.09 fold enrichment (6-mer frequency, TF over GST control). Also, the binding signal is 1.16 fold enrichment (6-mer frequency, TF over GST control) with SPI1; 1.13 fold enrichment (6-mer frequency, TF over GST control) in the assay with SPIB; 1.18 fold enrichment (6-mer frequency, TF over GST control) with ELK3; 1.08 fold enrichment (6-mer frequency, TF over GST control) with FEV; 1.16 fold enrichment (6-mer frequency, TF over GST control) in the assay with ETV5; 1.2 fold enrichment (6-mer frequency, TF over GST control) with SPIC. In addition, the binding signal with ELF4 was 1.1 fold enrichment (6-mer frequency, TF over GST control); with ELK4 it was 1.25 fold enrichment (6-mer frequency, TF over GST control); with ETV2, 1.11 fold enrichment (6-mer frequency, TF over GST control); with ELF3, 1.13 fold enrichment (6-mer frequency, TF over GST control); with ETV1, 1.1 fold enrichment (6-mer frequency, TF over GST control).
